Shiga toxin inh: Shiga toxin inhibition; Vero cells, Shiga toxin protein synthesis inhibition reporter; inhibition, % at 38.7 µM; 290,000 compounds, 9.2% hits; AID 2315; in the data active = inhibition mostly above about 28%, no sharp cut-off; inactive = mostly below about 43%
CHX counter: affects cycloheximide protein synthesis inhibition readout, counter-screen; 300,000 compounds, 12% hits; max response, %; cell reporter, cycloheximide protein synthesis inhibition counterscreen; in the data active = max response mostly above about 13%, no sharp cut-off; inactive = mostly below about 14%; also: read at 38.3 µM for the half of the compounds with a filed dose
RE007 growth inh: less growth of the S. pombe RE007 Vpr strain | Potency, µM (series often up to 92.2 µM), usual class: inhibitors | S. pombe RE007 Vpr strain, BacTiter-Glo ATP luminescence, 24 h | AID 651644 | 360,000 compounds, 0.21% hits; active = well fitted falling curve with a large enough effect; inconclusive = small, poorly fitted or top-dose-only effect; inactive = no such curve, though single readings can be large or run the other way; also: nearly all actives have a fitted effect of over 50% in size
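Fission yeast RE007 carrying one integrated HIV-1 vpr copy, seeded at OD 0.01 in PMG+AL medium with 23 nL pinned compound. Grown 24 h at 30 degrees; viability read by BacTiter-Glo luminescence after 5 min.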
Giardia FBPA inh: Giardia lamblia aldolase inhibition. purified Giardia FBPA. Potency, µM (highest dose often 59.6 µM), actives largely listed as inhibitors. 290,000 compounds, 0.71% hits; also: nearly all actives have a fitted effect of over 55% in size
Target sequence (A8B2U2 whole entry, looked up): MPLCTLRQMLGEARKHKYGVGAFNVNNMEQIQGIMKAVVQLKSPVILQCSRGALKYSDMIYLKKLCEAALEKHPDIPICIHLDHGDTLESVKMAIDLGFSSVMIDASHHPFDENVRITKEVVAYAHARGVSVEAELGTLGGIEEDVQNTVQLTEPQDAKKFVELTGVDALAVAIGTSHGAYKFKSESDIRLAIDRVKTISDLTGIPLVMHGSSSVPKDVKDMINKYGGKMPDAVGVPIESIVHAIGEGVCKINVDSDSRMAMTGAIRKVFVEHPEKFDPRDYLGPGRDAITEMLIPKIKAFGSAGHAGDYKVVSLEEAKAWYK
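40 nM FBPA preincubated 10 min at RT with compound (up to 57.5 uM final), then substrate plus GAPDH/TPI/NAD/arsenate coupling and diaphorase/resazurin added. Fluorescence read after 20 min at RT, 525/598 nm.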
LmPK inh: inhibitors of Leishmania mexicana pyruvate kinase. purified LmPK, Kinase-Glo ATP luminescence, 1 h. Potency, µM (highest dose often 57.5 µM), most hits filed as inhibitors. 290,000 compounds, 0.37% hits
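In 50 mM imidazole pH 7.2 with 7 mM MgCl2, LmPK (0.1 nM) turned over PEP (0.5 mM) and ADP (0.1 mM) for 1 h at room temperature. Luciferase read-out of ATP.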
TbPYK inhibitor: T. brucei pyruvate kinase inhibition. Q57TT1. TbPYK enzyme, Kinase-Glo Plus ATP luminescence, 45 min. Potency, µM (highest dose often 76.8 µM), usual class: inhibitors. 410,000 compounds, 0.12% hits; also: nearly all actives have a fitted effect of over 50% in size
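Enzyme and substrate buffer are dispensed first and compound is pin-transferred. ADP at 130 uM final then starts the reaction, which runs 45 min at room temperature. Detection reagent is added for 10 min before luminescence is imaged.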
Large screens that a line does not name were inactive. Shown is part of a subset that was picked to be rich in hits. Unless noted, calls follow the shape of the dose curve; as a rule, active = well fitted curve in the direction sought with a large enough effect; inconclusive = small, poorly fitted or top-dose-only effect, or another doubt; inactive = no such curve, though single readings can be large; an effect the other way counts as inactive or inconclusive.

CCc1ccc(CNC(=O)C(CC)n2ccc3cc(S(=O)(=O)N4CCCCC4)ccc32)cc1 (configuration not stated)	none (no result: Shiga toxin inh, CHX counter, RE007 growth inh, Giardia FBPA inh, LmPK inh)
CC(C)(C)C(=O)OCc1cn(-c2ccc(Cl)cc2)nn1	CHX counter 24.4
Cn1nccc1C(=O)N/N=C/c1cccnc1	Shiga toxin inh 59, CHX counter 33
Cc1ccc(C(=O)C(NC(=O)c2ccco2)Nc2sc3c(c2C(N)=O)CCCC3)cc1 (configuration not stated)	Shiga toxin inh active, CHX counter 13 (no result: RE007 growth inh, TbPYK inhibitor)
O=C(Nc1ccccn1)c1ccc(COc2ccccc2Cl)o1	Shiga toxin inh 89, CHX counter 30
CCN(CC)S(=O)(=O)c1ccc(N2CCN(S(=O)(=O)c3ccccc3)CC2)nc1	none
Cc1cccc(Oc2ccc(Cl)cc2N)c1	Shiga toxin inh 89, CHX counter 34
Cc1ccc(C(=O)Nc2ccc(C(=O)N3CCCCC3)cc2)cc1	CHX counter 27
COCCCn1c(=O)c2sccc2n2c(CCCC(=O)Nc3cccc(C(F)(F)F)c3)nnc12	none (no result: Shiga toxin inh, CHX counter, RE007 growth inh, Giardia FBPA inh, LmPK inh)
CC(=O)N1N=C(c2ccc(C)cc2)OC1c1cccnc1 (configuration not stated)	Shiga toxin inh 61.4
COc1ccc(CNC(=O)c2ccc3c(c2)NC(=O)C(C)S3)cc1 (configuration not stated)	Shiga toxin inh 37.0, CHX counter 21.1
CCOc1ccc(N/C=C/C(=O)c2ccc3ccccc3c2)c([N+](=O)[O-])c1	none
CN(C(=O)c1ccco1)c1nc(-c2ccc(F)cc2)cs1	Shiga toxin inh 58, CHX counter 45
CCN(CC)S(=O)(=O)c1cccc(NC(=O)CCNC(=O)c2ccc([N+](=O)[O-])cc2)c1	Shiga toxin inh 48, CHX counter 14
CC1Cc2ccccc2N1C(=O)COc1ccc2c(c1)OCO2 (configuration not stated)	Shiga toxin inh 74, CHX counter 34
CC(=O)c1cccc(NC(=O)c2sc(-n3nc(C)c(Cc4ccc5c(c4)OCO5)c3C)nc2C)c1	none (no result: Shiga toxin inh, CHX counter, RE007 growth inh, Giardia FBPA inh, LmPK inh)
CC(=O)C1=C(O)C(=O)N(c2ccc(C)cc2)C1c1ccccn1 (configuration not stated)	Shiga toxin inh 37, CHX counter 22
Cc1cc(NC(c2nnc(-c3ccccc3)o2)c2ccccc2F)ccc1Br (configuration not stated)	none (no result: Shiga toxin inh, CHX counter, RE007 growth inh, Giardia FBPA inh, LmPK inh)
COc1ccc(-c2csc(-c3[nH]cnc3N)n2)cc1	Shiga toxin inh 86, CHX counter 28
O=C(NNC(=O)c1ccc[nH]1)Nc1cccc(C(F)(F)F)c1	Shiga toxin inh 72, CHX counter 43
O=C1C(Cl)=C(NCCc2ccccc2)C(=O)N1CCc1ccccc1	none
COC(=O)c1sc2nc3c(cc2c1N)COC(C)(C)C3	Shiga toxin inh 198.3, CHX counter 79.8
Cc1cc(Nc2ncc(Cl)cc2Cl)n[nH]1	CHX counter 15
O=C(N/N=C/c1ccc[nH]1)c1ccc([N+](=O)[O-])cc1	CHX counter 20
O=C(NCc1ccco1)c1ccc(COc2ccc(Cl)cc2)cc1	none
Cc1cnc(-c2nnc(N(C)C(=O)c3ccccn3)s2)cn1	none (no result: RE007 growth inh, TbPYK inhibitor)
CCCCN1C(=S)NC[C@@H]1Cc1ccc(O)cc1	CHX counter 7.2
O=C(CSc1nnc(CNC(=O)c2ccco2)o1)Nc1ccccc1C(F)(F)F	none (no result: Giardia FBPA inh)
Cc1ccc2cc3c(nc2c1)OCC3	Shiga toxin inh 47, CHX counter 32
CCOc1ccc(N2C(=O)CC(Cc3cc(C)cc(C)c3)C2=O)cc1 (configuration not stated)	none
O=C(/C=C/c1c(F)cccc1Cl)Nc1nc2ccccc2[nH]1	Shiga toxin inh 80.7, CHX counter 36.0
Fc1ccccc1N1CC(c2ccccc2)C(c2cccs2)=N1 (configuration not stated)	none
COc1ccc(CCn2c3c(c(=O)[nH]c2=O)C(NC(=O)c2ccc(C(C)(C)C)cc2)(C(F)(F)F)C(=O)N3)cc1OC (configuration not stated)	none (no result: Shiga toxin inh, CHX counter, RE007 growth inh, Giardia FBPA inh, LmPK inh)
Cc1ccc(CN(C(=O)c2cc3ccccc3oc2=O)C2CCS(=O)(=O)C2)cc1 (configuration not stated)	Shiga toxin inh 73, CHX counter 39
C/C=C(\C)c1nnc(NC(=O)C(C)C)s1	CHX counter 19
O=C(CCc1nnc(CCCc2ccccc2)o1)NCCc1ccccc1	Shiga toxin inh 43, CHX counter 22
CC(C)(C)NC(=O)COc1ccc(CNCCc2ccccc2)cc1	none
O=C(c1ccc(C(=O)N2CCCc3ccccc32)s1)N1CCCc2ccccc21	none
CC1CCN(CCCCOc2ccc(Cl)cc2)CC1	Giardia FBPA inh inconclusive
COc1cc(CN(C(=O)c2cc3ccccc3oc2=O)C2CCS(=O)(=O)C2)cc(OC)c1OC (configuration not stated)	CHX counter 28
Fc1ccc(CNc2ncnc3c2cnn3-c2ccccc2)cc1	none
COc1cccc(CN2CCSCC2)c1	Giardia FBPA inh inconclusive
CC(C)CN1CC2(CCN(C(=O)c3ccco3)CC2)C1	none (no result: Shiga toxin inh, CHX counter, RE007 growth inh, LmPK inh)
COc1cc(NC(=O)C(CCSC)NS(=O)(=O)c2ccc3c(c2)oc(=O)n3C)cc(OC)c1 (configuration not stated)	none (no result: Shiga toxin inh, CHX counter, RE007 growth inh, Giardia FBPA inh, LmPK inh)
O=C(Nc1cc2ccccc2oc1=O)c1ccccc1	Shiga toxin inh 87.1, CHX counter 31.2, LmPK inh 4.47µM
CCOC(=O)C1(Cc2ccccc2C)CCCN(C(=O)c2sccc2C)C1 (configuration not stated)	CHX counter 29 (no result: Giardia FBPA inh)
Cc1ccc(NC(=O)C(C)n2nnc3sc4c(c3c2=O)CCCC4)cc1Cl (configuration not stated)	none (no result: Shiga toxin inh, CHX counter, RE007 growth inh, Giardia FBPA inh, LmPK inh)
O=C(O)/C=C(/c1ccccc1)C(F)(F)F	none (no result: Shiga toxin inh, CHX counter, Giardia FBPA inh, LmPK inh)
NS(=O)(=O)c1ccc(NC(=S)NNC(=O)c2ccc(Br)o2)cc1	CHX counter 15 (no result: Giardia FBPA inh)
CCCOc1ccccc1C(=O)Nc1ccc(-c2nc3ccc(C)cc3s2)cc1	none (no result: Shiga toxin inh, CHX counter, RE007 growth inh, Giardia FBPA inh, LmPK inh)
O=c1c2c(nc3cc(-c4cccc(F)c4)[nH]n13)CCC2	Shiga toxin inh 94.8, CHX counter 50.7
COc1ccc(/C=C2\SC(N3CCCCC3)=NC2=O)cc1	CHX counter 22
COc1ccc(CNC(=O)Cn2c(=O)n(CCC(=O)N3CCCCC3)c(=O)c3sccc32)cc1	none
Oc1ccc(N=Cc2ccc(-c3cccs3)s2)cc1	Giardia FBPA inh 3.54µM
O=C(O)C1CC(CCCP(=O)(O)O)CCN1 (configuration not stated)	none (no result: RE007 growth inh, LmPK inh, TbPYK inhibitor)
O=C(COc1ccc(Cl)cc1Cl)N(c1ccccn1)C1CCCCC1	CHX counter 30.3
CC(C)(C)C(=O)CN1C(=O)NC2(CCCc3ccccc32)C1=O (configuration not stated)	none
Cc1nn(C)cc1C(C)NC(=O)c1cc(COc2ccc(F)c(F)c2)on1 (configuration not stated)	CHX counter 33
CCn1c(SCc2ccc(C(=O)Nc3nccs3)cc2)nnc1-c1ccc(N)cc1	CHX counter 19.7
COc1ccc(NC(=O)CCCn2c(=O)c3sccc3n(Cc3ccccc3)c2=O)cc1	CHX counter 26
Cc1nc(CC(=O)Nc2ccc(C(N)=O)cc2)cs1	none (no result: Shiga toxin inh, CHX counter, RE007 growth inh, Giardia FBPA inh, LmPK inh)
